About 3,300 (8.5%) of roughly 39,000 compounds were called active. For the sample, actives were picked, then their nearest neighbours and some compounds at random.
system: HepG2; experiment: cytotoxicity call (relative viability < 0.9); conditions: 10 µM

Row | SMILES | cytotoxicity call
1 | Cc1noc(C)c1S(=O)(=O)N(C)C[C@H]1OCCCC[C@H](C)Oc2ccc(NC(=O)Nc3ccccc3)cc2C(=O)N([C@H](C)CO)C[C@@H]1C | inactive
2 | Cc1ccc(OC(=O)N(C)C[C@H]2OCc3ccccc3-c3ccccc3C(=O)N([C@H](C)CO)C[C@H]2C)cc1 | inactive
3 | CN1C(=O)c2cc(NC(=O)Nc3ccccc3F)ccc2OC[C@H]2O[C@@H](CC(=O)Nc3cccc(Cl)c3)CC[C@@H]21 | active
4 | COCCOC(=O)N1C(=O)[C@@]2(c3cc(C#CC4(O)CCCCCC4)ccc31)[C@H](c1ccc(OCCO)cc1)N1[C@H](c3ccccc3)[C@H](c3ccccc3)OC(=O)[C@H]1[C@@H]2C(=O)N1CCCCCCC1 | active
5 | Cc1cccc(N[C@H]2CS(=O)(=O)C[C@@H]2O)c1 | inactive
6 | C[C@@H]1CN([C@@H](C)CO)C(=O)c2cc(NS(=O)(=O)c3cn(C)cn3)ccc2O[C@@H](C)CCCCO[C@H]1CN(C)Cc1ccc(C(F)(F)F)cc1 | inactive
7 | COCC(=O)Nc1ccc2c(c1)C(=O)N(C)C[C@H](OC)[C@H](C)CN(C(=O)Cc1cccnc1)[C@@H](C)CO2 | inactive
8 | Cc1ccc(S(=O)(=O)N(C)C[C@H]2Oc3c(NC(=O)c4cnccn4)cccc3C(=O)N([C@@H](C)CO)C[C@@H]2C)cc1 | inactive
9 | O=C(C[C@@H]1CC[C@H]2[C@@H](COC[C@@H](O)CN2S(=O)(=O)c2cccc(F)c2)O1)NCc1ccncn1 | inactive
10 | C[C@H]1CN([C@@H](C)CO)C(=O)c2c(c3ccccc3n2C)-c2ccccc2CO[C@H]1CN(C)C(=O)c1cc(Cl)cc(Cl)c1 | inactive
11 | CCNC(=O)C[C@@H]1CC[C@@H]2[C@H](COC[C@H](O)CN2S(=O)(=O)c2ccc(Oc3ccccc3)cc2)O1 | inactive
12 | CCc1oc2ccccc2c1C(=O)c1cc(Br)c(O)c(Br)c1 | active
13 | COc1ccccc1CN1C(=O)c2ccccc2[C@](Cc2ccccc2I)(C(=O)NCCN2CCOCC2)[C@@H]1c1ccc(CO)cc1 | inactive
14 | Cc1ccc(S(=O)(=O)Nc2cccc3c2O[C@@H](CN(C)C(=O)Nc2cccc4ccccc24)[C@@H](C)CN([C@H](C)CO)C3=O)cc1 | inactive
15 | C[C@@H]1CCCCO[C@@H](CN(C)S(=O)(=O)c2cccs2)[C@@H](C)CN([C@@H](C)CO)C(=O)c2cc(NS(=O)(=O)c3ccc(Cl)cc3)ccc2O1 | active
16 | C[C@@H]1CN([C@H](C)CO)C(=O)c2c(c3ccccc3n2C)-c2ccccc2CO[C@@H]1CN(C)Cc1ccc(O)cc1 | inactive
17 | C[C@@H]1CCCCO[C@H](CN(C)Cc2ccc(Cl)c(Cl)c2)[C@@H](C)CN([C@H](C)CO)C(=O)c2cc(NC(=O)Nc3ccc4c(c3)OCO4)ccc2O1 | active
18 | C[C@H]1CCCCO[C@@H](CN(C)Cc2ccc(C(F)(F)F)cc2)[C@@H](C)CN([C@@H](C)CO)C(=O)c2cc(NC(=O)C3CCCCC3)ccc2O1 | inactive
19 | C[C@@H]1CN([C@@H](C)CO)C(=O)c2cccc(NS(=O)(=O)c3ccc(Cl)cc3)c2O[C@H]1CN(C)Cc1ccc(Cl)c(Cl)c1 | inactive
20 | C[C@@H]1CN([C@H](C)CO)C(=O)c2cc(NC(=O)Nc3ccccc3)ccc2O[C@H]1CN(C)Cc1ccc(Oc2ccccc2)cc1 | active
21 | O=C(C[C@H]1C[C@H]2c3cc(NS(=O)(=O)c4ccc(F)cc4)ccc3O[C@H]2[C@H](CO)O1)NC1CCCCC1 | inactive
22 | N=C(N)Nc1nc(=O)c2ccccc2[nH]1 | inactive

Row | SMILES | cytotoxicity call
23 | C[C@H]1CN([C@@H](C)CO)C(=O)Cc2cc(NC(=O)C3CC3)ccc2O[C@@H]1CN(C)S(=O)(=O)c1cccs1 | inactive
24 | C[C@@H]1CN([C@H](C)CO)C(=O)c2cc(-c3cncnc3)cnc2O[C@@H]1CN(C)C(=O)Nc1ccc2c(c1)OCO2 | inactive
25 | COc1ccc(S(=O)(=O)N(C)C[C@H]2Oc3ccc(NS(=O)(=O)c4ccc(C)cc4)cc3CC(=O)N([C@H](C)CO)C[C@@H]2C)cc1 | inactive
26 | O=C(NCC[C@H]1CC[C@H](NS(=O)(=O)c2cccc(F)c2)[C@H](CO)O1)C1CC1 | inactive
27 | C[C@H]1CN([C@@H](C)CO)C(=O)c2cc(C#CC3CC3)cnc2O[C@H]1CN(C)S(=O)(=O)c1cccc(F)c1 | inactive
28 | Cc1cc(C2CCCCC2)n(O)c(=O)c1.NCCO | active
29 | C[C@@H]1CN([C@H](C)CO)C(=O)c2cc(NC(=O)Cc3ccccc3)ccc2O[C@@H](C)CCCCO[C@H]1CN(C)Cc1ccc(C(F)(F)F)cc1 | active
30 | C[C@@H]1CCCCO[C@H](CN(C)C(=O)c2ccccc2)[C@@H](C)CN([C@@H](C)CO)C(=O)c2cc(NC(=O)CCC(F)(F)F)ccc2O1 | inactive
31 | C[C@@H]1CCCCO[C@@H](CN(C)C(=O)CCC(F)(F)F)[C@@H](C)CN([C@H](C)CO)C(=O)c2cc(NS(=O)(=O)c3ccc(F)cc3)ccc2O1 | inactive
32 | Cc1ccc(S(=O)(=O)Nc2ccc3c(c2)C(=O)N([C@H](C)CO)C[C@H](C)[C@H](CN(C)Cc2ccc(C(F)(F)F)cc2)OCCCC[C@@H](C)O3)cc1 | active
33 | CC(C)NC(=O)Nc1ccc2c(c1)CC(=O)N([C@@H](C)CO)C[C@@H](C)[C@H](CN(C)S(=O)(=O)c1cn(C)cn1)O2 | inactive
34 | C[C@H]1CN([C@@H](C)CO)C(=O)c2cc(NC(=O)Nc3cccc4ccccc34)ccc2O[C@@H]1CN(C)Cc1ccc2c(c1)OCO2 | inactive
35 | C[C@@H]1CN([C@H](C)CO)C(=O)c2cc(NC(=O)CCN3CCOCC3)ccc2O[C@@H]1CN(C)C(=O)Nc1ccccc1 | inactive
36 | COc1cc(Nc2ncc3c(n2)-c2ccc(Cl)cc2C(c2c(F)cccc2OC)=NC3)ccc1C(=O)O | active
37 | CC(C)(C)c1ccc(C(=O)Nc2cccc(C(F)(F)F)c2)cc1 | inactive
38 | C[C@@H]1CN([C@H](C)CO)C(=O)c2cc(NC(=O)C3CC3)ccc2O[C@@H]1CN(C)S(=O)(=O)c1cn(C)cn1 | inactive
39 | CCCNC(=O)Nc1ccc2c(c1)C(=O)N(C)C[C@@H](OC)[C@@H](C)CN(Cc1ccc(-c3ccccn3)cc1)[C@H](C)CO2 | inactive
40 | COc1ccc(S(=O)(=O)Nc2ccc3c(c2)C(=O)N(C)C[C@@H](OC)[C@H](C)CN(C(=O)NC(C)C)[C@H](C)CO3)cc1 | inactive
41 | C[C@H](CO)N1C[C@H](C)[C@H](CN(C)Cc2ccc(C(F)(F)F)cc2)Oc2c(NC(=O)NC3CCCCC3)cccc2C1=O | inactive
42 | C[C@H]1CN([C@@H](C)CO)C(=O)c2cc(NS(=O)(=O)c3ccc(F)cc3)ccc2O[C@@H]1CN(C)S(C)(=O)=O | inactive
43 | COc1ccc(C#Cc2ccc3c(c2)[C@@]2(C(=O)N3C(=O)N[C@@H](C)c3ccccc3)[C@H](c3ccc(OCCO)cc3)N3[C@H](c4ccccc4)[C@H](c4ccccc4)OC(=O)[C@H]3[C@@H]2C(=O)O)cc1 | active
44 | Cc1noc(C)c1NC(=O)Nc1ccc2c(c1)CC(=O)N([C@H](C)CO)C[C@@H](C)[C@@H](CN(C)C(=O)NC(C)C)O2 | inactive

Row | SMILES | cytotoxicity call
45 | O=C(N/N=C/[C@H](O)[C@@H](O)[C@H](O)[C@H](O)CO)c1ccccn1 | inactive
46 | C[C@H](CO)N1C[C@H](C)[C@@H](CN(C)Cc2ccc(C(=O)O)cc2)Oc2ccc(NC(=O)c3ccncc3)cc2C1=O | inactive
47 | C=CC[C@@H](CC(=O)N(CCO)Cc1ccccc1)C(=O)N[C@H](COC(=O)[C@@H](CC=C)CC(=O)OC(C)(C)C)Cc1c[nH]c2ccccc12 | inactive
48 | Cc1ccc(S(=O)(=O)N(C)C[C@@H]2Oc3ccc(NC(=O)C4CC4)cc3C(=O)N([C@H](C)CO)C[C@@H]2C)cc1 | inactive
49 | Cc1ccc(S[C@]2(C(=O)NCC(C)C)CC(=O)N(Cc3ccccc3)[C@@H]2c2ccc(CO)cc2)cc1 | inactive
50 | COc1ccc(S(=O)(=O)N(C)C[C@H]2Oc3ccc(NS(=O)(=O)c4ccc(F)cc4)cc3CC(=O)N([C@@H](C)CO)C[C@H]2C)cc1 | inactive
51 | O=C(Cc1ccccn1)NCC[C@@H]1CC[C@@H](NC(=O)CN2CCOCC2)[C@@H](CO)O1 | inactive
52 | C[C@H](CO)N1C[C@H](C)[C@@H](CN(C)Cc2ccc3c(c2)OCO3)OCCCC[C@H](C)Oc2ccc(NC(=O)Nc3ccc(C(F)(F)F)cc3)cc2C1=O | active
53 | C[C@H]1CN([C@@H](C)CO)C(=O)c2cc(NC(=O)Nc3cccc4ccccc34)ccc2O[C@@H]1CN(C)Cc1ccc(C(=O)Nc2ccccc2N)cc1 | inactive
54 | COc1ccc2c3c([nH]c2c1)[C@@H](CO)N(CC1CCCCC1)C[C@]13CCN(CC1)C(=O)Nc1cccc(c1)F | inactive
55 | CO[C@H]1CN(C)C(=O)c2ccc(NS(C)(=O)=O)cc2OC[C@@H](C)N(C(=O)C2CCCCC2)C[C@@H]1C | inactive
56 | CCCCCCCCCCCCCCCC(=O)OCC=C(C)C=CC=C(C)C=CC1=C(C)CCCC1(C)C | inactive
57 | CC(C)Cc1nc2ccccc2[nH]1 | inactive
58 | COc1ccc(NC(=O)N(C)C[C@@H]2Oc3ccc(NC(=O)C4CC4)cc3CC(=O)N([C@H](C)CO)C[C@H]2C)cc1 | inactive
59 | COCC(=O)Nc1ccc2c(c1)C(=O)N(C)C[C@H](OC)[C@@H](C)CN(C(=O)Cc1ccccn1)[C@H](C)CO2 | active
60 | O=C(C[C@H]1CC[C@@H]2[C@H](COC[C@@H](O)CN2S(=O)(=O)c2ccccc2)O1)NCCN1CCCCC1 | inactive
61 | Cc1ccc(S(=O)(=O)NCCC(=O)N2CCOCCOCCOCC2)cc1 | inactive
62 | CC(=O)N1[C@H](CO)[C@@H](c2ccccc2)[C@H]1CNC(=O)CN1CCOCC1 | inactive
63 | C[C@H](CO)N1C[C@H](C)[C@@H](CN(C)Cc2ccc(Oc3ccccc3)cc2)Oc2c(NC(=O)C3CC3)cccc2C1=O | inactive
64 | C[C@H]1CCCCO[C@@H](CN(C)C(=O)c2ccccc2)[C@@H](C)CN([C@@H](C)CO)C(=O)c2cc(NC(=O)NC3CCCCC3)ccc2O1 | inactive
65 | COc1ccc(S(=O)(=O)N(C)C[C@H]2OCCCC[C@H](C)Oc3ccc(NC(=O)Nc4c(C)noc4C)cc3C(=O)N([C@@H](C)CO)C[C@@H]2C)cc1 | active
66 | COc1ccc(-c2coc3cc(OC)cc(OC)c3c2=O)cc1 | inactive
